ADAM17 inh – ADAM17 inhibition, QFRET primary screen; inhibition, % at 6.95 µM; P78536; 0.83% of 370,000 active; recombinant ADAM17, EDANS/DABCYL FRET peptide cleavage; AID 720648;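 active means inhibition above the mean of compounds lying between control limits plus 3 SD, set per campaign, cut at about 8.5% in these data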;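 further: 0% = DMSO-only wells as the low control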
FGF22 binding – binders of recombinant human FGF22 by thermal shift | 1.5% of 340,000 active | SYPRO orange fluorescence; percent of sucrose octasulfate shift, DMSO zero | Q9HCT0 | activity (Tm shift, normalised), % at 9.99 µM | AID 651658;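 active means mean Tm shift, scaled 0 neutral to 100 positive control, at about 1.3% or above, every replicate too, limit read from the data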
Target sequence (Q9HCT0 whole entry, looked up): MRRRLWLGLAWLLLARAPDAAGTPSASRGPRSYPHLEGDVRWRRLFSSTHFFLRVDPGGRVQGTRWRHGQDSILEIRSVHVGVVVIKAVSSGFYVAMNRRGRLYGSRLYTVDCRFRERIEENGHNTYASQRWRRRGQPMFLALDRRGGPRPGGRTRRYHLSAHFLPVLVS
ADAM10 inh – inhibitors of human ADAM10. recombinant ADAM10, EDANS/DABCYL FRET peptide cleavage, 3 h. inhibition, % at 7 µM. 0.62% of 370,000 active;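 active means inhibition above a per-campaign cutoff equal to the mean of compounds falling between control-based bounds plus 3 SD, cut at about 20% in these data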;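 further: 0% = DMSO wells while the 100% control is not disclosed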
rRNA inh HTS – inhibits bacterial ribosomal RNA function over humanized ribosomes. 1.6% of 350,000 active. E. coli WT GFP vs humanized-ribosome RFP mutants, fluorescence, 24 h; stronger effect = lower value; DMSO median 0, no signal -100. GFP signal change (wild-type ribosome), % (test concentration not listed);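 active means significant combined selectivity score with lowered wild-type GFP, culture density cut under 30%, mutant RFP and density less affected; inactive means any of these conditions unmet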
KLK7 zymogen act – activates the human kallikrein-7 zymogen. 0.9% of 370,000 active. purified proKLK7, EDANS-DABCYL substrate fluorescence; 100% is mature enzyme control, 0% vehicle. AID 652039. activation, % at 7 µM;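 active means activation above the mean of all tested compounds plus 3 SD, computed per campaign excluding outliers beyond control limits, cut at about 13% in these data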
Target sequence (P49862 whole entry, looked up): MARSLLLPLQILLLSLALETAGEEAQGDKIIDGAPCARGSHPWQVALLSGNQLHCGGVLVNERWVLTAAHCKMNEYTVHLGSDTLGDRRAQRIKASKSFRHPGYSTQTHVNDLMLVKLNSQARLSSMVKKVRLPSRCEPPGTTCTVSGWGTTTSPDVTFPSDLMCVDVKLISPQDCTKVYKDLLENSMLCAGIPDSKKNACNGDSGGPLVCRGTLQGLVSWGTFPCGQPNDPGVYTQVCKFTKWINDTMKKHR
An asterisk follows results filed as active; / = no result given. In the library only some 3.8% were active in any assay of this set; here they are far more common.

SMILES	ADAM17 inh	FGF22 binding	ADAM10 inh	rRNA inh HTS	KLK7 zymogen act
COc1ccc(CCN2C(=O)CC(C(N)=O)SC2=Nc2ccccc2)cc1 (stereo unspecified)	-2	0	5	-27*	0
S=C(NCCc1ccc(Cl)cc1)NC1CC1	0	44*	-2	5	0
COc1ccc(S(=O)(=O)Nc2ccc3c(c2)C(=O)N([C@@H](C)CO)C[C@@H](C)[C@H](CN(C)C(=O)NC2CCCCC2)OCCCC[C@H](C)O3)cc1	/	0	/	1	/
CN(CC(=O)NCc1ccc(F)cc1)S(=O)(=O)c1ccc(Br)s1	1	0	1	-22*	0
C[C@@H]1CN([C@H](C)CO)C(=O)c2cc(NC(=O)Cc3cn(C)c4ccccc34)ccc2O[C@@H]1CN(C)CC1CCCCC1	/	-1	/	2	/
C[C@H](CO)N1C[C@H](C)[C@H](CN(C)S(C)(=O)=O)Oc2ccc(NC(=O)Cc3ccccc3)cc2CC1=O	/	0	/	3	/
CCCc1cc(=O)[nH]c(SCC(=O)Nc2ccc(OC)c(S(=O)(=O)N3CCCCC3)c2)n1	-1	0	2	-22*	0
Cc1c(C)c2ccc(O[C@@H]3O[C@H](CO)[C@H](O)[C@H](O)[C@H]3O)cc2oc1=O	-70	0	-150	6	1
O=S(=O)(NCc1c(Cl)cccc1Oc1ccccc1)c1ccc(F)cc1	3	0	7	-39*	0
CCOC(=O)c1c(C)[n+]([O-])c2ccc3c(non3O)c12	2	44*	-3	-26	0
Cc1noc(C)c1S(=O)(=O)N(C)C[C@@H]1OCCCC[C@@H](C)Oc2ccc(NC(=O)c3ccccc3)cc2C(=O)N([C@@H](C)CO)C[C@H]1C	/	0	/	-2	/
COc1cccc2[nH]c(C(=O)NC(C)c3ccccc3)cc12 (stereo unspecified)	-43	0	-114	-12	2
CCS(=O)(=O)N[C@H]1CC[C@@H](CC(=O)NCc2ccccn2)O[C@H]1CO	/	0	/	5	/
CC(Oc1ccc(Cl)cc1Cl)c1ccnc2nc(N3CCOCC3)nn12 (stereo unspecified)	-17	0	-41	-49	0
COCCCNC(=O)CSc1c2c(nc3ccc(Cl)cc13)CCCC2	-3	0	-2	-23*	0
Cc1ccc(-c2cc(C(=O)OC3CCOC3=O)c3ccccc3n2)c(C)c1 (stereo unspecified)	1	1	-2	-9	1
C[C@@H]1CN([C@H](C)CO)C(=O)c2cc(NS(=O)(=O)c3cn(C)cn3)ccc2O[C@@H](C)CCCCO[C@@H]1CN(C)S(=O)(=O)c1ccc(F)cc1	/	1	/	-2	/
COc1ccc(N2CCN(C(=O)c3cccc(NC4=NC5CS(=O)(=O)CC5S4)c3)CC2)cc1 (stereo unspecified)	-3	-1	-11	6	0
COc1ccc(-n2c(=S)[nH]c3cc(C(=O)Nc4ccccc4OC)ccc3c2=O)cc1	0	/	0	/	1
COc1ccc(C2(c3ccc(OC)cc3)NC(=O)N(CC(=O)NC3(C#N)CCCC3)C2=O)cc1	-4	0	-16	-2	1
CO[C@H]1CN(C)C(=O)c2ccc(NC(=O)C3CC3)cc2OC[C@H](C)N(CC2CCOCC2)C[C@@H]1C	/	0	/	1	/
C/C(N)=C(/C#N)C(=O)CSc1nnc(C)n1-c1ccccc1	2	43*	11	-1	-1
CC(=O)Nc1cccc(-n2nnc(SCC(=O)c3ccccc3)n2)c1	-2	0	0	-36*	0
CC(=O)C1=C(C)OC(N)=C(C#N)C1c1cccc2ccccc12 (stereo unspecified)	-2	0	-8	-9	2
CCOCCCNC(=S)NCCNc1nc2ccc(C)cc2cc1C#N	-111	44*	-379	0	4
SMILES	ADAM17 inh	FGF22 binding	ADAM10 inh	rRNA inh HTS	KLK7 zymogen act
O=C(O)c1ccccc1C(=O)NNc1ccc(Cl)cc1Cl	-1	44*	2	16	0
CSCCC(=O)NC1CC(C)(C)Cc2c1cnn2-c1ccccc1C (stereo unspecified)	-4	0	-6	-3	0
C[C@@H]1CCCCO[C@@H](CN(C)C)[C@H](C)CN([C@@H](C)CO)C(=O)c2cc(NS(=O)(=O)c3cn(C)cn3)ccc2O1	/	0	/	4	/
O=C(NCC(c1ccc(F)cc1)N1CCOCC1)c1ccccc1F (stereo unspecified)	-3	0	11	13	0
CC(C)NC(=O)C12CC3CC(C1)CC(C(=O)NC(C)C)(C3)C2	0	44*	1	/	0
CC(C)NC(=O)Nc1ccc2c(c1)CC(=O)N(C)C[C@H](C)[C@H](CN(C)S(C)(=O)=O)O2	/	/	/	1	/
COc1ccc(-n2c(CCC(=O)O)ccc2-c2ccccc2)cc1	1	1	0	-25*	0
O=C(COC(=O)c1ccc(Br)o1)NCc1ccc(F)cc1	2	27*	-1	0	0
Cc1c(C(=O)NCc2ccccn2)oc2ccc(S(=O)(=O)N3CCC4(CC3)OCCO4)cc12	1	43*	5	0	0
O=C(O)c1ccccc1Nc1ccc(OC(F)F)cc1	-1	0	1	-16*	0
CN1CCN(C(=O)c2cnn(-c3ccccc3)c2NC(=O)c2ccccc2)CC1	-2	43*	-8	/	0
COc1ccc(Nc2cnn(-c3nc4ccccc4s3)c(=O)c2Cl)cc1	-2	0	-6	-25*	-1
CC(C(=O)Nc1ccc(O)cc1)c1cccc(C(=O)c2ccccc2)c1 (stereo unspecified)	0	-1	1	-37*	0
CCC(=O)Nc1ccc2c(c1)C(=O)N(C)[C@H]1CC[C@H](CC(=O)NCCc3ccncc3)O[C@@H]1CO2	/	/	/	0	/
COc1ccc2nc3ccccc3nc2c1NC(=O)c1ccccc1Cl	1	43*	1	19	-1
O=C(NCCCCc1ccccc1)c1cccc(NC(=O)C2CCC2)c1	-1	0	2	-31	0
Cc1ccc(S(=O)(=O)N2CCCCC2)cc1NC(=O)COC(=O)C1CC1	-2	0	-22	-2	0
CCOC(=O)c1sc(NC(=O)CSC(=S)N2CCN(C)CC2)nc1C	-1	0	0	-25*	0
CCCNC(=O)N1CC2(CN(C)C2)c2c(n(C)c3cc(OC)ccc23)[C@@H]1CO	/	/	/	4	/
O=C(COC(=O)CSCc1ccccc1)NCc1ccccc1	1	43*	1	11	0
CCS(=O)(=O)N1[C@H](CO)[C@H](c2ccc(C3=CCCCC3)cc2)[C@@H]1C#N	/	0	/	4	/
O=C1NC(CCc2ccccc2)C(=O)N1CCOc1ccccc1 (stereo unspecified)	-3	0	-9	-27*	-1
COc1ccc(-c2cc(C(=O)N3CCN(c4ccccc4)CC3)c3ccccc3n2)cc1	-76	0	-245	-14	2
CS(=O)(=O)N(CC(=O)NCC1CCCO1)c1cc(Cl)cc(Cl)c1 (stereo unspecified)	0	0	3	11	0
C[C@@H]1CN([C@@H](C)CO)S(=O)(=O)c2ccc(C#CC3(O)CCCC3)cc2O[C@H]1CN(C)C(=O)c1ccccc1	/	0	/	-2	/
O=C(O)c1ccc2c3c(cccc13)C(=O)N(c1ccccc1)C2=O	-8	0	-24	-1	0
